Assay outcomes (PubChem)
nsP2pro inh = Primary qHTS for inhibitors of NSP2Pro chikungunya virus (CHIKV) | Polyprotein P1234 (Chikungunya virus (strain S27-African prototype)), Q8JUX6 | FRET peptide cleavage, nsP2pro, fluorescence 1 h | Potency, µM (series often up to 24.9 µM), inactives show at the highest dose activity change, negative = inhibition, usual class: inhibitors | 31,000 tested, 1.1% active | AID 1964107, 2024; also: nearly all actives have a fitted effect of over 60% in size
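Enzyme 150 nM, substrate 2.5 uM (both final); Tris-HCl 10 mM pH 8.0 + 0.01% Tween 20; cpd up to 25 uM, 7 pts; 15 min preinc., 1 h RT; fluorescence ex 525/em 598.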
nsP2 cell sec = Secondary cell base assay for inhibitors of NSP2Pro Chikungunya virus (CHIKV); shares compounds with nsP2pro inh; cell-based CHIKV nsP2 protease reporter assay; Potency, µM (titrated, usually from 51.1 µM), without a hit: at the top dose activity change, negative = inhibition, most hits filed as inhibitors; 450 tested, 10% active; AID 1964100, 2024; also: nearly all actives have a fitted effect of over 70% in size
NSP2 full ctr = Selectivity profile for inhibitors of NSP2Pro chikungunya virus (CHIKV): Full length NSP2 enzyme counterscreen (CHIKV-NSP2). Potency, µM (titrated, usually from 50.7 µM), inactives show at the highest dose activity change, negative = inhibition, actives largely listed as inhibitors. Full-length CHIKV NSP2 protease enzymatic counterscreen. AID 1964101, 2024. 410 tested, 39% active. shares compounds with nsP2pro inh; also: nearly all actives have a fitted effect of over 65% in size
Furin counter = Selectivity profile for inhibitors of NSP2Pro chikungunya virus (CHIKV): Human furin counterscreen | Recombinant human furin enzymatic counterscreen, fluorogenic substrate | 410 tested, 6% active | Potency, µM (titrated, usually from 50.6 µM), for the others: at the top dose activity change, negative = inhibition, actives largely listed as inhibitors | shares compounds with nsP2pro inh | AID 1964102, 2024
NS23 peptide cs = Selectivity profile for inhibitors of NSP2Pro chikungunya virus (CHIKV): Endogenous NS2/3 peptide Counterscreen. shares compounds with nsP2pro inh. Purified CHIKV nsP2 protease, endogenous NS2/3 peptide cleavage. Potency, µM (titrated, usually from 51 µM), for inactives: at the top dose activity change, negative = inhibition, usual class: inhibitors. 410 tested, 34% active; also: nearly all actives have a fitted effect of over 55% in size
Papain cs = Selectivity profile for inhibitors of NSP2Pro chikungunya virus (CHIKV): Papain Counterscreen | AID 1964104, 2024 | purified papain protease activity, enzymatic inhibition | Potency, µM (top dose mostly 51 µM), inactives show top-dose activity change, negative = inhibition, actives largely listed as inhibitors | shares compounds with nsP2pro inh | 410 tested, 5% active
Target sequence (P00784 whole entry, looked up): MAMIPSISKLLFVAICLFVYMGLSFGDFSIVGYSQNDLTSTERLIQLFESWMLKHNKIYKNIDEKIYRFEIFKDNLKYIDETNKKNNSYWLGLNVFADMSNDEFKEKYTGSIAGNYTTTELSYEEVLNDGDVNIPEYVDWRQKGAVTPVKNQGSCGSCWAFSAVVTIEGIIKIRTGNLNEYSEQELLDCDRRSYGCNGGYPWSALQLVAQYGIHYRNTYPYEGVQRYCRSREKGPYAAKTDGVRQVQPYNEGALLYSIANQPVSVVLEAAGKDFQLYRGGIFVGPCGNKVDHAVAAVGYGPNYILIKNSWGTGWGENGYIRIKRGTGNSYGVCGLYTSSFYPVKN
nsP2pro confirm = Confirmatory qHTS for inhibitors of NSP2Pro chikungunya virus (CHIKV); 410 tested, 43% active; Potency, µM (highest dose often 25.5 µM), for the others: at the highest dose activity change, negative = inhibition, most hits filed as inhibitors; CHIKV nsP2 protease enzymatic activity, qHTS; shares compounds with nsP2pro inh; also: nearly all actives have a fitted effect of over 75% in size
HCV NS3 counter = Selectivity profile for inhibitors of NSP2Pro chikungunya virus (CHIKV): NS34A-HCV Counterscreen | shares compounds with nsP2pro inh | HCV NS3/4A protease biochemical counterscreen | Potency, µM (highest dose often 50.9 µM), hits mostly inhibitors | 410 tested, 20% active | AID 1964106, 2024; also: nearly all actives have a fitted effect of over 55% in size
* marks the source's active call; other numbers are inactive results; i = inactive; ? = inconclusive; ! = not active in a repeat; [ ] = remark or other dose. This excerpt belongs to a sample that is enriched for hits. Calls follow the shape of the full dose curve. % is scaled to controls: 0 for no effect and ±100 for the full control effect; potency is read from the fitted curve at half-maximal effect.

SMILES	nsP2pro inh	others
CC1=CC(=O)c2ccccc2C1=O	?	nsP2 cell sec=-11.5%;NSP2 full ctr=-14.4%;Furin counter=2.6%;NS23 peptide cs=?;Papain cs=-19.6%;nsP2pro confirm=4.2%;HCV NS3 counter=i
CS(=O)(=O)N(Cc1cccnc1)C1CN(C(=O)CCc2c[nH]c3ccccc23)C1	-10.9%
CCOC(=O)c1cccc(NC(=O)CCSCCc2ccccn2)c1	-13.7%
Cc1cc(-c2ccccc2)n2ncc(C(=O)Nc3ccccc3Sc3ccccc3)c2n1	-8.0%
C=C(C)[C@@H]1CC=C(COC(=O)NC(=O)c2ncn3c(=O)n(C)nnc23)CC1	-11.4%
Cc1cc(=O)oc2cc(SC3=NS(=O)(=O)c4ccccc43)ccc12	0.1%
O=C(COc1ccccc1)N1CCC(OCc2ccccc2)C1 (centres undefined)	-1.8%
CC1=NN(c2ccccc2)C(=O)C1	0.0351µM*!	nsP2 cell sec=-9.6%;NSP2 full ctr=-1.7%;Furin counter=-8.5%;NS23 peptide cs=-4.1%;Papain cs=-2.7%;nsP2pro confirm=-3.8%;HCV NS3 counter=i
Cc1ccc(C(=O)N2CCC(Cc3noc(C4CCOCC4)n3)C2)s1 (centres undefined)	-0.9%
O=C(NC1CCN(c2cc(N3CCOCC3)cnn2)C1)C1CC1 (centres undefined)	0.1%
COc1ccc(-c2ccc3nc(-c4cccc(F)c4)oc3c2)c(OC)c1OC	?	nsP2 cell sec=?
C[C@H](NCCc1ccc(O)cc1)[C@H](O)c1ccc(O)cc1	-0.8%
COc1ccc2c(c1)C(CN1CCN(c3ccc4oc(C(=O)O)cc4c3Cl)CC1)=CC(C)(C)CO2	i
Cc1ccc(NC(=O)Nc2ccc3c(c2)N(C)C(=O)c2ccccc2S3)c(C)c1	-8.2%
C#CC(=O)N(c1ccc(OC)cc1OC)C(C(=O)NCC(=O)OCC)c1cccs1 (centres undefined)	0.624µM*	nsP2 cell sec=-17.4%;NSP2 full ctr=1.3µM*;Furin counter=-5.2%;NS23 peptide cs=2.91µM*;Papain cs=-8.4%;nsP2pro confirm=0.798µM*;HCV NS3 counter=i
CN(C)C(=S)SC(=S)N(C)C	8.81µM*	nsP2 cell sec=-1.0%;NSP2 full ctr=29.1µM*;Furin counter=4.0%;NS23 peptide cs=-25.7%;Papain cs=-17.1%;nsP2pro confirm=7.11µM*;HCV NS3 counter=?
COc1ncc(-c2ccc3c(Nc4cc(Oc5cc(F)cc(F)c5)cc(C(=O)O)c4)c(S(=O)(=O)NC4CC4)cnc3c2)c(OC)n1	35.5%
CCN(CC)C(=O)[C@@H]1CCC[C@@H](NC(C)=O)CN(C)C(=O)C1	-7.5%[39.2 µM]
O=C(COc1ccccc1Cl)N1CCN(CCc2ccncc2)CC1	-25.2%
CNc1nc2c(s1)C(c1ccc(Cl)cc1)CC(=O)N2 (centres undefined)	3.16µM*	nsP2 cell sec=46.3%;NSP2 full ctr=2.91µM*;Furin counter=-10.4%;NS23 peptide cs=8.19µM*;Papain cs=23.4%;nsP2pro confirm=5.65µM*;HCV NS3 counter=i
CC1CCc2c(sc(NC(=O)COc3ccccc3)c2C(=O)Nc2ccccc2Cl)C1 (centres undefined)	-2.9%
COc1ccc(-c2ccc(CN3CC(C)(NC(C)=O)C3)s2)cn1	i
CN(CCN1CCC(OC(=O)Nc2ccccc2-c2ccccc2)CC1)C(=O)c1ccc(CN2CCC(C(N)=O)CC2)cc1	1.3%
O=C(Nc1cccnc1)c1ccco1	2.0%
Cc1ccc(C)c(-c2cc(C(F)(F)F)nn2-c2ccc(S(N)(=O)=O)cc2)c1	7.7%
SMILES	nsP2pro inh	others
Cc1cc(OCCN(C)C)c(C)c2c1CC[C@@H]([C@H](C)C(=O)NCc1cccs1)C2	37.2%[39.2 µM]
COc1ccc(CCC(=O)N2CCC3(CC2)CC(C(=O)N2CCOCC2)N(C)C3)cc1 (centres undefined)	i
CN(C)CCNc1cc(-c2ccc3ccccc3n2)c2cc[nH]c2n1	59.9%
CCC(C)C(NC(=O)C(Cc1ccc(O)cc1)NC(=O)C(NC(=O)C(CCCN=C(N)N)NC(=O)C(N)CC(=O)O)C(C)C)C(=O)NC(Cc1cnc[nH]1)C(=O)N1CCCC1C(=O)O (centres undefined)	-5.7%
COC(=O)[C@]12CCC(C)(C)C[C@H]1[C@H]1C(=O)C=C3[C@@]4(C)C=C(C#N)C(=O)C(C)(C)[C@@H]4CC[C@@]3(C)[C@]1(C)CC2	?	nsP2 cell sec=?;NSP2 full ctr=?;Furin counter=-2.9%;NS23 peptide cs=?;Papain cs=?;nsP2pro confirm=?;HCV NS3 counter=i
COc1ccc(NC(=O)CCN2CCN(c3cccc(Cl)c3)CC2)cc1	-10.2%
Cc1nn(-c2ccc(F)cc2)c(C)c1[C@@H]1C=C[C@@H](NC(=O)NC(C)C)C1	-8.4%[39.2 µM]
COc1c(O)cc2oc(-c3ccccc3)cc(=O)c2c1O	-8.3%
CC(=O)O[C@@H]1[C@@H](OC(=O)/C=C/c2ccccc2)[C@H](C)O[C@@H](O[C@H]2[C@@H]3C=CO[C@@H](O[C@@H]4O[C@H](CO)[C@@H](O)[C@H](O)[C@H]4O)[C@@H]3[C@@]3(CO)O[C@@H]23)[C@@H]1OC(C)=O	-10.4%[10 µM]
COC(=O)C#Cc1ccc([N+](=O)[O-])cc1	0.988µM*	nsP2 cell sec=?;NSP2 full ctr=1.16µM*;Furin counter=-6.2%;NS23 peptide cs=2.91µM*;Papain cs=-12.2%;nsP2pro confirm=0.565µM*;HCV NS3 counter=i
CC1=CC(=O)C[C@H]2[C@@H]1CC[C@@H](C)[C@]21CO[C@H](c2ccoc2)C1=O	?	nsP2 cell sec=1.2%[33.5 µM];NSP2 full ctr=-20.7%[33.5 µM];Furin counter=6.1%[33.5 µM];NS23 peptide cs=i;Papain cs=-5.0%[33.5 µM];nsP2pro confirm=10.5%[16.7 µM];HCV NS3 counter=i
CC(C)(C)OC(=O)N1CCN(c2ccc(NCc3ncc(-c4ccc(C#N)cc4)o3)cc2)CC1	i
